Laboratory results published in PubChem BioAssay AID652142 (Molecular Libraries Program, Specialized Chemistry Center, …, 2013).
Out of some 2,400 compounds screened, fewer than 10 were called active. The rule behind the calls is not given here. Only a sample is shown.

These compounds were tested against Rac GTPase-activating protein 1 (Homo sapiens) (UniProt Q9H0H5) (assay: inhibition of MgcRacGAP-stimulated Rac1 GTP hydrolysis – biochemical, inorganic phosphate detection, orthogonal assay, confirmation (AID 652142)). Settings: MgcRacGAP/Rac1F28L GTP hydrolysis, Biomol green phosphate; stronger effect = higher value.
Chain of Rac GTPase-activating protein 1 (Homo sapiens) (Q9H0H5 whole entry, looked up): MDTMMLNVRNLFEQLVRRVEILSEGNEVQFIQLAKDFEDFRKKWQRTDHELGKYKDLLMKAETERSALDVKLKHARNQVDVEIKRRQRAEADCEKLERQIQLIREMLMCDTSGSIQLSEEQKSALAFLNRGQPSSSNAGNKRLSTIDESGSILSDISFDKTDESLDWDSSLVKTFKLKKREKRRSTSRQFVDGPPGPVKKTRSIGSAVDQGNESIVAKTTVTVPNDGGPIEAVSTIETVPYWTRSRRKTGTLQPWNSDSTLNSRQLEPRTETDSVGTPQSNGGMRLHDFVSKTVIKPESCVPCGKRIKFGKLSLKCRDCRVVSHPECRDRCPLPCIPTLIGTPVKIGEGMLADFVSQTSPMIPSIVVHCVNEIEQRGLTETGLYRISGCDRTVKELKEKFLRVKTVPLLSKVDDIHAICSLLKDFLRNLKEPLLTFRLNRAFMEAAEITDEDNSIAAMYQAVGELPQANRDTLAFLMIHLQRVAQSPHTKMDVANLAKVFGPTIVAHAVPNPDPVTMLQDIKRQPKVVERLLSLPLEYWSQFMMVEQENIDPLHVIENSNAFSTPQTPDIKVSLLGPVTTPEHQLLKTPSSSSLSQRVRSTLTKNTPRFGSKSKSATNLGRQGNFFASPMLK

inhibition, inactive:
CCOc1ccc(/C=N/NC(=O)NC23CC4CC(CC(C4)C2)C3)cc1O 17.5%
CCn1c(C)nc2cc(C(=O)N/N=C/c3ccc(O)cc3)ccc21 22.6%
COc1ccc(Oc2c(-c3ccc(O)cc3O)n[nH]c2C)cc1 9.67%
C=C(CN(C)C)C(=O)c1cc(OC)c(OC)cc1OC 6.42%
CCn1c(=O)c(C(=O)CN(C)Cc2cccc(OC)c2OC)c(N)n(Cc2ccccc2)c1=O 35.9%
CCOc1ccc2c(ccc(/C=C/c3cc(C)c4cccnc4c3O)[n+]2C)c1 66.1%
CN(C)c1ccc(NC(=O)c2sc(SCC(=O)Nc3nccs3)nc2N)cc1 29.2%
Cc1ccc(NCCN(C)C)c2c(=O)c3cc(O)ccc3sc12 31.1%
C(=N\Nc1nc2ccccc2[nH]1)/c1c[nH]c2ccccc12 4.59%
COc1cc2c(cc1NC(=S)Nc1cccc3ccccc13)oc1ccccc12 21.3%
NS(=O)(=O)c1ccc(Nc2nc(-c3ccc(O)cc3O)cs2)cc1 24.5%
Cc1cc(=O)[nH]c2c(N=Nc3ccc(O)cc3)c(N)nn12 34.3%
CSCCOC(=O)C1=C(C)Nc2ccc(C)cc2S1 29.3%
OCC1CCCN(C(=S)Nc2ccc(Nc3ccccc3)cc2)C1 (stereo not drawn) 34.4%
COc1cc2c(cc1NC(=S)Nc1cccc(C(F)(F)F)c1)oc1ccccc12 8.84%
COc1cc(/C=N/n2c(-c3cc(C)[nH]n3)n[nH]c2=S)cc(OC)c1OC 1.28%
CCN(CC)c1ccc(C(=C2C=CC(=[N+](CC)CC)C=C2)c2ccc(N(CC)CC)cc2)cc1 90%
COc1cc(C=NNC(=O)c2ccccc2-n2cccc2)ccc1O 22%
COc1cc2c(cc1OC)C1(CCCC1)C(N)=C2C#N 18.7%
CC1CC(=O)N(c2ccc(NCCc3ccc(O)cc3)c([N+](=O)[O-])c2)C1=O (stereo not drawn) 29.1%
CCN1C(=O)/C(=C2/C=Cc3cc(C)ccc3N2CC)N(C)C1=S 23%
O=C(O)c1c2c(nc3ccccc13)/C(=C/c1ccc(O)cc1)CCC2 19.3%
CN(C)c1ccc(NC2=C(Cl)C(=O)c3ccccc3C2=O)cc1 22%
Cc1ccc(/C(N)=N/OC(=O)N2c3ccccc3Sc3ccccc32)cc1 23.7%
Oc1ccc(Nc2ncnc3ccccc23)cc1 20.3%
CN1/C(=C\C=N\NC(=O)c2ccc(O)cc2)C(C)(C)c2ccccc21 22.5%
O=C(Cn1c(C(=O)NCC2CCCO2)cc2sccc21)c1ccccc1 (stereo not drawn) 18.4%
Cc1ccc(NC(=O)CCNCc2ccco2)cc1S(=O)(=O)N(C)C 33.8%
CC(NCc1ccc(S(N)(=O)=O)cc1)C(=O)N1c2ccccc2CC1C (stereo not drawn) 13.9%
O=C(C1=C(O)C(=O)N(c2nc3ccc(Cl)cc3s2)C1c1ccco1)c1ccco1 (stereo not drawn) 28.7%
C/C(=N\NC(=O)c1ccccc1F)c1ccc2c(c1)Nc1ccccc1S2 20.8%
COc1cc(/C=C2\C(=O)N(C)C(=S)N2C)ccc1O 9.53%
COc1ccc(NC(=O)c2ccc(NC(=O)CN3CCN(c4ccc(O)cc4)CC3)cc2)cc1 18.8%
CN(C)CCNc1ccc(CO)c2oc3ccc(O)cc3c(=O)c12 14.8%
CN(C)c1ccc(/C=C/c2ccc3ccccc3[n+]2C)cc1 41%
Oc1ccc(/C=C/c2ccc3ccccc3n2)cc1 35.5%
O=C1/C(=C\c2ccc(O)cc2)SC(=S)N1/N=C/c1ccc(O)cc1 13.5%
COc1ccccc1C(=O)N1CCN(Cc2cccnc2)CC1 19.7%
CN(C)c1ccc(/C=C2/C[N+](C)(C)C/C(=C/c3ccc(N(C)C)cc3)C2=O)cc1 25.4%
Cc1cc(O)ccc1NC(=O)c1ccccc1 36%
Cc1cc(C)c2nc(C)cc(N/N=C/c3ccc(O)cc3)c2c1 41.9%
COc1cc(/C=C2\SC(=S)N(Nc3ccccc3)C2=O)ccc1O 19.2%
O=C(Oc1ccc(N(C(=O)c2ccncc2)S(=O)(=O)c2cccs2)cc1)c1ccncc1 26.2%
CCOc1cc(/C=C2\C(=O)N(CCc3ccc(OC)c(OC)c3)C(C)=C2C(=O)OC)ccc1O 20.6%
O=C(CN1CCN(c2ccc(O)cc2)CC1)NCC(=O)Nc1ccc(F)c(F)c1F 24.8%
O=C(COc1ccccc1C(=O)N/N=C\c1ccc(O)c(O)c1)N/N=C/c1ccc(O)c(O)c1 8.94%
COc1ccc(NC2CCCN(C(=O)c3ccc4[nH]c(C)c(C)c4c3)C2)cc1 (stereo not drawn) 17.9%
COc1cc(/C=N/NC(=O)CCn2c3ccccc3c3ccccc32)ccc1O 21%
COCCCNC1=C(C#N)C(=O)NC(c2cccs2)S1 (stereo not drawn) 40.4%
CN(C)CCNc1ccc(CO)c2sc3ccc(O)cc3c(=O)c12 12.6%
NC(CSS(=O)(=O)O)=NCCC12CC3CC(CC(O)(C3)C1)C2 34.4%
C=CCn1c(SCC(=O)Nc2ccc(N(C)C)cc2)nnc1-c1cccc(C)c1 15.5%
CCOc1cc(-c2nc3ccccc3s2)ccc1O 30.1%
Oc1ccc(/C=N/Nc2nn3cnnc3c3ccccc23)cc1 25.8%
Oc1ccc(/C=N/n2c(-c3ccco3)csc2=Nc2cccnc2)c(O)c1 23.8%
Cc1ccc(S(=O)(=O)c2cc(Nc3ccccc3)ccc2O)cc1 11.6%
Cc1cc(C)n(CC(O)CN2c3ccccc3Sc3ccccc32)n1 (stereo not drawn) 32.2%
CC(C)C1=Nc2cccc3cccc(c23)N1 22.3%
COc1nc(Nc2ccc(O)cc2)nc(OC(C(F)(F)F)C(F)(F)F)n1 18.1%
Clc1cccc(N/N=C/c2ccc(N3CCOCC3)s2)c1 29.3%
CCOC(=O)C1CCN(Cc2cn[nH]c2-c2ccccc2)CC1 27.9%
CCOc1cc(/C=N/NC(=O)Nc2ccccc2)ccc1O 23.6%
CCOc1cc(/C=C(\C#N)c2[nH]nc(N)c2C#N)ccc1O 29.6%
Cc1cc(-c2ccccc2)nc(N/N=C/c2ccc(O)cc2)n1 18.1%
CCOC(=O)C1=C(C)Nc2ccccc2S1 35.2%
C=CCOc1ccccc1CN1CCCN(C)CC1 22.3%
CCOc1cc(/C=C(\C#N)C(=O)NCC2CCCO2)ccc1O (stereo not drawn) 23.9%
CN1C(=O)NC(c2ccc(O)cc2)C2=C1CN(c1ccc(O)cc1)C2=O (stereo not drawn) 24.1%
Cc1ccnc(Nc2nc(-c3ccc(O)c(O)c3)cs2)c1 23.8%
CCOC(=O)c1nc(Nc2ccc(Nc3ccccc3)cc2)c2ccccc2n1 32%
Oc1ccc(NC(=S)N=Nc2c(O)[nH]c3ccc(Br)cc23)cc1 26.7%
CCOC(=O)c1[nH]c2ccccc2c1NC(=S)Nc1cccc(C)c1C 18.1%
CCN(CC)c1ccc(C(=C2C=CC(=[N+](CC)CC)C=C2)c2ccccc2)cc1 28%
CC(C)N=c1scc(-c2ccco2)n1/N=C/c1ccc(O)c(O)c1 27.8%
O=C1CSC(=S)N1Nc1ccccc1 17.3%
CCc1cc(-c2n[nH]c(CCC(=O)O)c2-c2nc3ccccc3n2C)c(O)cc1O 30.8%
Nc1nc(=S)c2[nH]c(=S)[nH]c2[nH]1 35.5%
CC(C(=O)NCC(=O)Nc1ccc(F)c(F)c1F)N1CCN(c2ccc(O)cc2)CC1 (stereo not drawn) 20.8%
